According to PubChem BioAssay AID376 (PDSP, 2006):
Among all 2,000 compounds or so, about 250 (12%) were called active. Shown is part of a subset that was picked to be rich in actives. Values without a mark were called inactive. Rule as the data show it: active = hERG blockade below about -20% or above about 20%; inactive = in between.

molecular target: Voltage-gated inwardly rectifying potassium channel KCNH2 (Homo sapiens) (UniProt Q12809); test: KCNH2 potassium channel function modulators, cell-based (AID 376); settings: hERG-expressing cells, channel activity single-concentration screen; concentration not given here;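 also: 0% = buffer alone and 100% = reference blocker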
Sequence (Q12809 whole entry, looked up): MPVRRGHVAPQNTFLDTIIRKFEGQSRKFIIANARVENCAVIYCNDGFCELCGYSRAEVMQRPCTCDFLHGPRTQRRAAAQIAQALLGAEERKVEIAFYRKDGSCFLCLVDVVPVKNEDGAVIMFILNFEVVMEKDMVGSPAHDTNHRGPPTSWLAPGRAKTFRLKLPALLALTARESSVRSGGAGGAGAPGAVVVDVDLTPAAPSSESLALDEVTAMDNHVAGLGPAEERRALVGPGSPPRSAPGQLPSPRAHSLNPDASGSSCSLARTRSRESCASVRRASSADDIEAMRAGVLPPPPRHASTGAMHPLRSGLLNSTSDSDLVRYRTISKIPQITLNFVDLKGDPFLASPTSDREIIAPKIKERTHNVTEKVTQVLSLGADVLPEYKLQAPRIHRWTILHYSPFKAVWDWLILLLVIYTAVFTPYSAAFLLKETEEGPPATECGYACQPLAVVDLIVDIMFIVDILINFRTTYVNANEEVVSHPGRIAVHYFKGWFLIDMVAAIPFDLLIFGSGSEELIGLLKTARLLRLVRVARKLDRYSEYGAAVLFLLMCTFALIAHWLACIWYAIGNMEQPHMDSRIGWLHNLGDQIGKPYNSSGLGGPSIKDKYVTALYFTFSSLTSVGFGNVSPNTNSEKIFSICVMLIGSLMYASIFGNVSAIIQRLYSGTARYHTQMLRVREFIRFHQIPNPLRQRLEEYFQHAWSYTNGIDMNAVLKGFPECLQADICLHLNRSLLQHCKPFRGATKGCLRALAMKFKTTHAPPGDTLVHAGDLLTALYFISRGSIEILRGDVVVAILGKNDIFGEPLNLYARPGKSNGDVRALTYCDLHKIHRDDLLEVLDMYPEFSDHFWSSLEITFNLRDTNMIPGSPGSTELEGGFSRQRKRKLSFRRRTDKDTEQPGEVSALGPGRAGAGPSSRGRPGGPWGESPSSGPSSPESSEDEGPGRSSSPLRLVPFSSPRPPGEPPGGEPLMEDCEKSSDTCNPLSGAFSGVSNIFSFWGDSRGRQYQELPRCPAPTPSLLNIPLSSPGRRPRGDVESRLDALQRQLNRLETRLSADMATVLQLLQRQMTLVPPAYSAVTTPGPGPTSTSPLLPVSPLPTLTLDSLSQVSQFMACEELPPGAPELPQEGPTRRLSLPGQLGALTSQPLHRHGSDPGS

Compound | hERG blockade
NC(CSc1nc2ccccn2c1[N+](=O)[O-])C(=O)O (centres undefined) | -1.31%
Cc1c(Cl)cc(C(C)(C)C)c(O)c1Cc1c(C)c(Cl)cc(C(C)(C)C)c1O | 0.223%
CCOC(=S)SCC(=O)O | 0.925%
O=C1c2ccccc2-c2cc([N+](=O)[O-])c([N+](=O)[O-])cc21 | 77.8% (active)
N=C(N)SCc1cc(Cl)cc(Cl)c1O | 12.3%
O=C(O)CSCCc1ccccc1 | 5.62%
N#CCCSC(=S)C1CCCC1=N (centres undefined) | 14.7%
Cc1cc(Cl)ccc1OCC(=O)Oc1c(Cl)c(Cl)c(Cl)c(Cl)c1Cl | -9.38%
CN1CCN(CC(=O)Nc2cccc3ccccc23)CC1 | 8.36%
NCCCc1ccc2oc3ccccc3c2c1 | 29.2% (active)
CC(C)(C)C(=O)C(C(c1ccccc1)N1CCOCC1)N1CCOCC1 (centres undefined) | 18.3%
O=C(O)c1nnsc1COCc1ccccc1 | 7.88%
CC(CCC(C)=NO)=NO | -14.3%
O=C(O)C(Br)C(Br)c1ccccc1[N+](=O)[O-] (centres undefined) | -1.11%
Cn1ccnc1CC(C)(O)c1ccccc1 (centres undefined) | -2.58%
O=[N+]([O-])c1cccc(C=NNc2ccc3ccccc3n2)c1O | 26.8% (active)
O=c1[nH][nH]c(=S)c(=O)[nH]1 | 4.97%
O=C(O)CSc1nnc2c3ccccc3c3ccccc3c2n1 | -2.16%
CC(OP(=O)(O)O)C(N)C(=O)O (centres undefined) | -6.12%
O=C(O)c1cc(Cl)cc(Cc2cc(Cl)cc(C(=O)O)c2O)c1O | 17.1%
c1ccc2c[n+](Cc3ccnc4ccccc34)ccc2c1 | 16.2%
Cn1c(=O)c2[nH]c(N=NN3CCN(CCO)CC3)nc2n(C)c1=O | 0.124%
c1ccc2c(CN3CCN(Cc4c[nH]c5ccccc45)CC3)c[nH]c2c1 | -0.497%
Nc1nc(N)c(N=Nc2ccc(C(=O)O)c(O)c2)c(N)n1 | 12.4%
O=C(O)CCc1ccc(-c2ccccc2)[nH]1 | -28.1% (active)

Compound | hERG blockade
NCC1OC(n2cnc3c(N)ncnc32)CC1O (centres undefined) | -23.5% (active)
CSc1ccc(NC(=O)C2CCCCC2C(=O)O)cc1 (centres undefined) | 10.7%
O=C(O)C1C2C=CC(O2)C1C(=O)Nc1ccccc1 (centres undefined) | -12.4%
CCCCn1cnc2c(SC)ncnc21 | -28.3% (active)
NC(CSCc1ccc(I)cc1)C(=O)O (centres undefined) | 8.02%
O=C(O)c1nn(-c2ccc(Cl)cc2)c2c1C(=O)c1ccccc1C2=O | 26% (active)
O=C(SCc1cccc2ccccc12)c1ccc(Cl)cc1 | -11.8%
N#CC(N=Nc1ccccc1C(=O)O)C(N)=O (centres undefined) | -0.342%
CC(C)C(=O)C(C)(C)CCc1ccccn1 | 1.93%
O=C(O)C1(C(=O)O)CCN(S(=O)(=O)c2ccccc2)CC1 | -10%
CCN(Cc1cc(Cl)cc(C)c1O)Cc1c(O)ccc2ccccc12 | 13%
CC12CCC(=O)C=C1CCC1C2CCC2(C)C(C(=O)COS(=O)(=O)c3ccc(Br)cc3)CCC12 (centres undefined) | 17%
Cc1nc2ccccc2nc1N1CCCC1 | -18.7%
NC(=O)SCC(=O)Nc1ccc2ncccc2c1 | 8.17%
O=C(NCc1cccs1)OC1CC2CCC1C2 (centres undefined) | -2.2%
CCOC(=O)Nc1nc(-c2ccccc2)c(C)s1 | 18.9%
Cc1cc(N2CCCCC2)nc2ccc(Cc3ccc4nc(N5CCCCC5)cc(C)c4c3)cc12 | 81.4% (active)
O=C(O)CN(CC(=O)O)c1ccccc1 | -27.7% (active)
O=C(O)c1cc(N=Cc2ccccc2O)cc(C(=O)O)c1 | -2.64%
CC(C)CSCC1OC(n2cnc3c(N)nccc32)C(O)C1O (centres undefined) | -11.9%
Clc1ccc(-c2noc(CN3CCCCC3)n2)cc1 | -11.3%
CC1CCC(O)(C(C)(C(=O)O)c2ccccc2)CC1 (centres undefined) | 5.36%
O=C(O)Cc1cc(Cl)ccc1O | -4.5%
CC(C)=NNc1ncnc2nc[nH]c12 | -8.04%
